Potency, outcome and activity change, negative = inhibition data for eight compounds are collected here from PubChem BioAssay (NCATS).

Inconclusive results are not listed. The source made the active and inactive calls. Unless noted, calls follow the shape of the full dose curve.

Assay [1] can be described thus: qHTS for Inhibitors of the Functional Ribonucleoprotein Complex (vRNP) of Lassa (LASV) Arenavirus: LASV Primary Screen - GLuc reporter signal (AID 1347082; calls by dose curve; tested in HEK293 reporter line; also: % is scaled to controls: 0 for no effect and ±100 for the full control effect; nearly all actives have a fitted effect of over 60% in size). (In general: Quantitative high-throughput screening tests each substance at several concentrations.)
The nature of assay [2]: qHTS for Inhibitors of the Functional Ribonucleoprotein Complex (vRNP) of Lassa (LASV) Arenavirus: Viability assay - alamar blue signal for LASV Primary Screen (AID 1347083; calls by dose curve; tested in HEK293 reporter line; also: % is scaled to controls: 0 for no effect and ±100 for the full control effect; nearly all actives have a fitted effect of over 80% in size).
Assay [3] in a line: qHTS for Inhibitors of the Functional Ribonucleoprotein Complex (vRNP) of Lymphocytic Choriomeningitis Arenaviruses (LCMV): Viability assay - alamar blue signal for LCMV Primary Screen (AID 1347085; calls by dose curve; tested in HEK293 reporter line; also: % is scaled to controls: 0 for no effect and ±100 for the full control effect; nearly all actives have a fitted effect of over 80% in size).
For assay [4], the target named is Nucleoprotein (Lymphocytic choriomeningitis virus (strain Armstrong)) (UniProt P09992). The assay can be described thus: qHTS for Inhibitors of the Functional Ribonucleoprotein Complex (vRNP) of Lymphocytic Choriomeningitis Arenaviruses (LCMV): LCMV Primary Screen - GLuc reporter signal (AID 1347086). Also: % is scaled to controls: 0 for no effect and ±100 for the full control effect; nearly all actives have a fitted effect of over 70% in size.
Nucleoprotein (Lymphocytic choriomeningitis virus (strain Armstrong)), sequence (P09992 whole entry, looked up): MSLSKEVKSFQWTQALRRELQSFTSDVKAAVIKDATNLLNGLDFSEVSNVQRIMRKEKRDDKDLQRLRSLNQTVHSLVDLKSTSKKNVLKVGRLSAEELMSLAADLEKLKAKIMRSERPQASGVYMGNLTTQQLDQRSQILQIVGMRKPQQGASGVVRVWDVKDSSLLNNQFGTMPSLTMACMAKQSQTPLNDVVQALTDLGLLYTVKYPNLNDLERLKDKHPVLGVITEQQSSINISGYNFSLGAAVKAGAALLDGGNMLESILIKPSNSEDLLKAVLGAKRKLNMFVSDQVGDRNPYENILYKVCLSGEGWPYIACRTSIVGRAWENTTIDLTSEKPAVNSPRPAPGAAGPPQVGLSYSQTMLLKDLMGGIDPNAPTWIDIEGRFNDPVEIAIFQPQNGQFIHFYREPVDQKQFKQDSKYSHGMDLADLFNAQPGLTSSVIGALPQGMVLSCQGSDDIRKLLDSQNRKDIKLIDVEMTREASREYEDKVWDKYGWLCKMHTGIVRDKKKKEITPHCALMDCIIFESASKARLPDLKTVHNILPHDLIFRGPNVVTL
Assay [5] can be described thus: Primary qHTS for inhibitors of SARS-S pseudo-typed particle cell entry (AID 1479145). Also: nearly all actives have a fitted effect of over 45% in size. As to activity change, negative = inhibition: % is scaled to controls: 0 for no effect and ±100 for the full control effect.
A short description of assay [6]: Primary qHTS for Huh7 cytotoxicity: counterscreen for inhibitors of MERS-S pseudotyped particle cell entry (AID 1479147). Particulars: outcome: dose series up to 57.1 µM unless noted.
Assay [7] is described as follows: Primary qHTS for inhibitors of MERS-S pseudo-typed particle cell entry (AID 1479149). Also: nearly all actives have a fitted effect of over 60% in size. As to activity change, negative = inhibition: % is scaled to controls: 0 for no effect and ±100 for the full control effect.
A short description of assay [8]: Primary qHTS for Vero E6 cytotoxicity: counterscreen for inhibitors of SARS-S pseudo-typed particle cell entry (AID 1479150). Particulars: outcome: dose series up to 57.1 µM unless noted.
Assay [9] can be described thus: Cytotoxicity counterscreen for inhibitors of SARS-CoV-2 cell entry (AID 1645845). Also: nearly all actives have a fitted effect of over 50% in size. The method in brief: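 HEK293-ACE2 cells (Expi293F stably expressing human ACE2) seeded overnight, then compound for 1 h plus 48 h at 37C. Viability as ATP content by luminescence; normalized to wells with cells and media-only wells.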
Assay [10] is described as follows: Primary qHTS to identify inhibitors of SARS-CoV-2 cell entry (AID 1645846). Also: nearly all actives have a fitted effect of over 45% in size. Particulars: activity change, negative = inhibition: at 57.1 µM (top of the series) unless noted. The method in brief: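 HEK293-ACE2 (Expi293F, stable hACE2), 1500 cells/well, o/n 37C; cpd 23 nL pin, 1 h; MLV-PP w/ SARS-CoV-2-S (Wuhan-Hu-1, Δ19 C-term); 48 h 37C; Bright-Glo luminescence; normalized vs S-PP and bald PP.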

The nature of assay [11]: KB-8-5-11 P-gp reporter qHTS against the NCATS DSHEA and TCM libraries (AID 1919977; active = well fitted curve in the direction sought with a large enough effect; also: 0% is about no effect). The method in brief:
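CellTiter-Glo luminescence after ~72 h exposure at 37C gave viability of KB-8-5-11 cells, the P-gp-overexpressing subline. Substances were titrated; colchicine was omitted from assay medium.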

The nature of assay [12]: Confirmatory qHTS for VERO E6 Cytotoxicity Assay: Counterscreen for SARS-CoV-2 CPE Assay (AID 1508605). Also: % is scaled to controls: 0 for no effect and ±100 for the full control effect; nearly all actives have a fitted effect of over 60% in size.
Assay [13] in a line: qHTS for inhibitors of Rabies Virus screened against the NCATS CANVASS Library (AID 1347402). Also: 0% is about no effect.

For the compound `O=C1CCC(C(=O)O)N1` (configuration not stated), the Potency entry in assay [1], in assay [2], in assay [3], in assay [4], in assay [5] and in assay [7] was “inactive” throughout. For the same compound, the Potency result in [9] was “inactive”. Also, the compound was classed as inactive in [6] and in assay [8]. Moreover, in assay [10], the activity change, negative = inhibition is -17.5%.

For `COc1cc(C)c(C=CC(C)=CC=CC(C)=CC(=O)O)c(C)c1C`, the Potency entry in assay [1], in assay [2], in assay [3], in assay [4], in assay [5] and in [7] was “inactive” in each case. For the same compound, the Potency result in [9] and in assay [10] was “inactive” each time. The call in [6] and in assay [8] was inactive.

As to `CCCCCCCCCC(=O)O`, the Potency entry in assay [1], in [2], in assay [3], in [4], in assay [5] and in assay [7] was “inactive” in each case. In addition, the Potency result in assay [9] and in [10] was “inactive” in each case. Besides, the outcome in assay [6], in assay [8] and in [11] was inactive.

Turning to `O=C(Nc1c(Cl)cncc1Cl)c1ccc(OC(F)F)c(OCC2CC2)c1`, the Potency entry in assay [1], in assay [2], in assay [3], in [4], in assay [5] and in [7] was “inactive” in each case. The Potency entry in [9] is “inactive”. Moreover, the compound was classed as inactive in [6] and in assay [8]. Further, the activity change, negative = inhibition in assay [10] is -7.18%.

Take `NC[C@H]1O[C@H](O[C@H]2[C@@H](O)[C@@H](O[C@H]3O[C@H](CO)[C@@H](O)[C@H](N)[C@@H]3O)[C@H](N)C[C@@H]2N)[C@H](N)C[C@H]1O`: the Potency entry in assay [1], in assay [2], in assay [3] and in assay [4] was “inactive” each time. Also, the results for the activity change, negative = inhibition in assay [5] and in assay [10] were -1.32% [at 11.4 µM] (inactive) and -15.5% [at 11.3 µM], respectively. The outcome is “inactive [at 11.4 µM]” in assay [6], “inactive [at 11.4 µM]” in [7], “inactive [at 11.4 µM]” in [8] and “inactive [at 11.3 µM]” in [9].

`Cc1cc(O)c2c(c1)O[C@@]1(C)CC[C@H]3C(C)(C)CCCC34CO[C@@H]2[C@H]41` (some centres not stated): the Potency result in assay [1], in assay [2], in assay [3], in assay [4], in assay [5] and in assay [7] was “inactive” each time. Also, the Potency entry in assay [12] and in [9] was “inactive” in each case. Moreover, the compound was called inactive in assay [6] and in assay [8].

As to `O=C(O)C(O)Cc1ccc(O)c(O)c1` (configuration not stated), the Potency result in [1], in assay [2], in assay [3], in assay [4] and in assay [9] was “inactive” in each case. For the same compound, the result in assay [13] was inactive. Moreover, in assay [10], the activity change, negative = inhibition was -13% [at 114 µM].

`COc1cc2c(c(OC)c1OC)-c1c(cc3c(c1OC)OCO3)C[C@H](C)[C@@](C)(O)C2`: the Potency entry in [1], in assay [2], in assay [3], in assay [4], in assay [5] and in assay [7] was “inactive” in each case. In addition, the Potency entry in assay [9] is “inactive”. Also, the compound was classed as inactive in assay [6] and in assay [8].
